Laboratory results reported in PubChem BioAssay (NCI).
Compounds without any hit were thinned out: in the full panel of roughly 83,000, 20% have a hit.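 48-hour exposure, single concentration, 96-well plates; percent growth endpoint where 0 means no net growth. Active: below 10.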 A number with no mark means an inactive call. The source made the active and inactive calls.

Assays:
Experiment in all cases: NCI-60 one-dose screen, 48 h (100 = growth as untreated, 0 = no growth, -100 = all killed)
Conditions in all cases: 10 µM unless noted
NCI-H23 lung = tested on: NCI-H23 lung
NCI-H226 lung = tested on: NCI-H226 lung
NCI-H322M lung = tested on: NCI-H322M lung
HOP-62 NSCLC = tested on: HOP-62 NSCLC
NCI-H460 lung = tested on: NCI-H460 lung
HOP-92 NSCLC = tested on: HOP-92 NSCLC
NCI-H522 lung = tested on: NCI-H522 lung
A549/ATCC NSCLC = tested on: A549/ATCC NSCLC
786-0 renal = tested on: 786-0 renal
COLO 205 colon = tested on: COLO 205 colon
DU-145 prostate = tested on: DU-145 prostate
MALME-3M melanoma = tested on: MALME-3M melanoma
MDA-MB-231 breast = tested on: MDA-MB-231 breast
RXF 393 renal = tested on: RXF 393 renal
SF-268 CNS = tested on: SF-268 CNS
SF-295 CNS = tested on: SF-295 CNS
SF-539 CNS = tested on: SF-539 CNS
UACC-257 melanoma = tested on: UACC-257 melanoma
M14 melanoma = tested on: M14 melanoma
K-562 leukemia = tested on: K-562 leukemia

Row | Compound | growth (NCI-H23 lung) | growth (NCI-H226 lung) | growth (NCI-H322M lung) | growth (HOP-62 NSCLC) | growth (NCI-H460 lung) | growth (HOP-92 NSCLC) | growth (NCI-H522 lung) | growth (A549/ATCC NSCLC) | growth (786-0 renal) | growth (COLO 205 colon) | growth (DU-145 prostate) | growth (MALME-3M melanoma) | growth (MDA-MB-231 breast) | growth (RXF 393 renal) | growth (SF-268 CNS) | growth (SF-295 CNS) | growth (SF-539 CNS) | growth (UACC-257 melanoma) | growth (M14 melanoma) | growth (K-562 leukemia)
1 | CCN1CCN(c2nc(NCCNc3ccnc4cc(Cl)ccc34)c3ccccc3n2)CC1 | 69% | 27.2% | 42.3% | 24.9% | 1.75% (active) | 32.7% | 18% | 0.344% (active) | 4.75% (active) | -60.6% (active) | 33.9% | -78% (active) | -73% (active) | -39% (active) | 27.2% | -41.9% (active) | -71.2% (active) | 57.9% | -76.6% (active) | –
2 | Cc1cc(N2CCCCC2)nc(NC2CCCC(Nc3ccnc4cc(Cl)ccc34)C2)n1 (stereo not given) | -15.5% (active) | -50.8% (active) | -48.7% (active) | -86.5% (active) | -64.9% (active) | -71.1% (active) | -54.6% (active) | -23.7% (active) | -96% (active) | -85.8% (active) | 1.31% (active) | -86% (active) | -89.8% (active) | -81.2% (active) | -59.6% (active) | -76.7% (active) | -92.8% (active) | -90.9% (active) | -86.5% (active) | –
3 | NCCNc1nc(Nc2ccc(-c3nc4ccccc4[nH]3)cc2)c2cn[nH]c2n1 | 57.9% | 81.4% | 98.9% | 97.5% | 54.9% | 60.4% | 16.6% | 101% | 93% | 20.8% | 90.9% | 68% | 18.8% | 43% | 68.1% | 62.9% | -9.77% (active) | 104% | 96.1% | –
4 | CCOc1ccc(-n2nc(C(=O)Nc3ccccc3)nc2-c2cc(OC)c(OC)c(OC)c2)cc1 | 66.6% | 80% | 67.6% | 55.7% | 27.9% | 46% | 22.8% | 41.4% | 69.4% | 22.1% | 89.6% | 54.5% | 43.9% | 69.2% | 76.5% | 34% | 62% | 66.4% | 38% | –
5 | CN1CCN(c2nc(NCCCNc3ccnc4cc(Cl)ccc34)c3ccccc3n2)CC1 | 72.5% | 70% | 64.3% | 49% | 28.5% | 68.4% | 20.2% | 29.2% | 74.6% | -6.18% (active) | 59.8% | -66.3% (active) | -8.42% (active) | 43.3% | 66.2% | 62.5% | -71% (active) | 17.7% | -85.6% (active) | –
6 | COc1cc(/C=C/C(=O)Nc2cccnc2Nc2ccc(F)cc2)cc(OC)c1OC | 99.6% | 99% | 107% | 103% | 112% | 74.8% | 48.9% | 70.1% | 92.8% | 113% | 110% | 110% | 93.5% | 108% | 102% | 94.2% | 95.2% | 62.9% | 103% | –
7 | COc1cc(-c2nn(-c3ccc(Br)cc3)cc2C(=O)O)ccc1O | 89.5% | 91.7% | 95.3% | 96.3% | 103% | 94.5% | 67.7% | 105% | 97.6% | 109% | 103% | 110% | 126% | 109% | 87.8% | 101% | 128% | 107% | 102% | –
8 | COc1ccc(SC2c3cc(OC)c(OC)cc3Oc3nc(N)c(C#N)c(N)c32)cc1 (stereo not given) | -60.9% (active) | -70.9% (active) | -95% (active) | -42.1% (active) | -70% (active) | -19.9% (active) | -72.5% (active) | -51.7% (active) | -82.6% (active) | -79% (active) | -82.8% (active) | -68.9% (active) | -67.5% (active) | -79.5% (active) | -61.8% (active) | -69.5% (active) | -96.6% (active) | -43% (active) | -87.2% (active) | –
9 | COc1cc(-c2nn(-c3ccc(C(=O)O)cc3)cc2C(=O)O)ccc1O | 63% | 102% | 98.5% | 61.6% | 61.9% | 58.8% | 12% | 78.2% | 78.3% | 113% | 89.3% | 57.1% | 93.3% | 91.5% | 70.3% | 94.4% | 47.7% | 103% | 33.5% | –
10 | COc1cc(C(=O)Oc2ccccc2OC(=O)c2cc(OC)c(OC)c(OC)c2)cc(OC)c1OC | 86.8% | 107% | 108% | 88.1% | 114% | – | 89.6% | 85.3% | 118% | 103% | 109% | 130% | 85.5% | 89.5% | 84% | 115% | 88.5% | 86.7% | 116% | 100%
11 | Cc1ccc(C(SCC(N)C(=O)O)(c2ccccc2)c2ccc(C)cc2)cc1 (stereo not given) | 12.6% | 56.3% | 29.4% | 31.9% | 9.22% (active) | -10.1% (active) | -19% (active) | -2.96% (active) | 25.1% | -3.13% (active) | -43.8% (active) | 19.8% | -12.7% (active) | – | 20.5% | 14.7% | -5.21% (active) | – | -34.4% (active) | –
12 | CCn1c(O)c(/C=N/NC(=O)C(C)c2ccc(CC(C)C)cc2)sc1=S (stereo not given) | 39.2% | 31.1% | 37.6% | 22.9% | 7.24% (active) | – | -11.6% (active) | 21.8% | 17.8% | 15.3% | 22.1% | 64.3% | 35.4% | 9.92% (active) | 32.9% | 15.8% | -13.5% (active) | 51.9% | 6.26% (active) | 9.15% (active)
13 | Cc1ccc(O)c(N2C(=NCc3ccco3)NS(=O)(=O)c3cnccc32)c1 | 95.2% | 101% | 114% | 100% | 104% | – | 93.3% | 83.7% | 105% | 125% | 118% | 107% | 111% | 57.9% | 100% | 0.898% (active) | 97.9% | 124% | 98.4% | 71.4%
14 | N#CN1CCC[C@H]1C(=O)N1CCc2c(-c3[nH]nc4ncccc34)cccc21 | 4.9% (active) | -29.1% (active) | 20.6% | -10.1% (active) | 3.48% (active) | – | -51.7% (active) | 3.83% (active) | 9.59% (active) | -77.5% (active) | 0.94% (active) | 24% | 3% (active) | -19.7% (active) | 7.17% (active) | -14.3% (active) | -36.9% (active) | 16.5% | -23.4% (active) | 4.49% (active)
15 | NC(N)=N/N=C(/c1ccccc1)c1ccc(F)cc1 | 3.78% (active) | 8.06% (active) | 39.3% | 19.7% | 6.84% (active) | -16.9% (active) | -44.8% (active) | -15.1% (active) | 18.6% | -47% (active) | -19.7% (active) | 36.5% | -18.9% (active) | – | 14.2% | 3.89% (active) | -33.5% (active) | – | -3.19% (active) | –
16 | O=C1Nc2cc(-c3ccc(O)cc3)ccc2/C1=C/c1ccc[nH]1 | -16% (active) | 3.63% (active) | 6.56% (active) | 24.4% | 2.66% (active) | – | 1.89% (active) | 9.14% (active) | 10.9% | 13.7% | 1.75% (active) | 15.3% | 13.2% | -27.3% (active) | 21.7% | -20.7% (active) | -14.6% (active) | 20% | 10.9% | 3.69% (active)
